Compound activity deposited in PubChem by National Center for Advancing Translational Sciences (NCATS).
Only some compounds are listed: those with a hit (about 10% of all), similar ones and a draw of the others.
SW480 rerep: DNA re-replication induction in SW480 cells; SW480 DNA re-replication, Hoechst DNA content imaging, 48 h; Potency, µM (titrated, usually from 46.1 µM), for the others: at the highest dose re-replication activation, hits mostly activators; hit rate 1.8% among 340,000; further: % of control where 0% means no effect; nearly all actives have a fitted effect of over 55% in size
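Hoechst fluorescence of nuclei (405 nm excitation, 500-530 nm emission) measured by plate-scanning imager after 48 hr compound exposure at 37 C; re-replication scored as increased number of nuclei with elevated intensity.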
RORgamma inh: inhibitors of mouse ROR gamma transcriptional activity | Drosophila S2 Gal4-RORgamma UAS-luciferase reporter, 20 h | AID 2551 | Potency, µM (titrated, usually from 53.6 µM), for inactives: top-dose activity change, negative = inhibition, hits mostly inhibitors | P51450 | hit rate 5.4% among 310,000; further: on the % scale 0 is the no-effect control and ±100 the full control effect; nearly all actives have a fitted effect of over 60% in size
Target sequence (P51450 whole entry, looked up, the tested form may be a part): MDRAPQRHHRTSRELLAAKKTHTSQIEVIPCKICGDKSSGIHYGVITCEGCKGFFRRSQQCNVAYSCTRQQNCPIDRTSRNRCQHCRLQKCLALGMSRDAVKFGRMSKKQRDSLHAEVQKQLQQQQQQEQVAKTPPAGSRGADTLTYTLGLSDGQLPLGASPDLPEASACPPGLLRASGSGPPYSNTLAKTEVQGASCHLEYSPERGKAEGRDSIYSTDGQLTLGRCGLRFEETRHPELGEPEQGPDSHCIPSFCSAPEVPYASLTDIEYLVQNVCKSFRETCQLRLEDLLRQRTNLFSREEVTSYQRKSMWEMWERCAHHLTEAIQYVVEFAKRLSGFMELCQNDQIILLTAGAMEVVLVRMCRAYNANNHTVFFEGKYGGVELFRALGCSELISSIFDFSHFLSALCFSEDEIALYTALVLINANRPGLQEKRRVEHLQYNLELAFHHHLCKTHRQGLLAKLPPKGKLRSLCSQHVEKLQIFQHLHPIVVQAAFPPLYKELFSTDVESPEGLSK
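Drosophila S2 cells stably expressing Gal4-DBD/mouse RORγ fusion under metallothionein promoter plus UAS-luciferase; compound 1 h, then 700 uM CuSO4 induction for 20 h at ambient temperature; inhibition read as reduced luminescence.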
KB-V1 cytotox: kills drug-selected multidrug resistant KB-V1 cells; KB-V1 MDR cells viability, CellTiter-Glo, 72 h; Potency, µM (doses to about 46.1 µM), most hits filed as cytotoxic; hit rate 3.4% among 400,000; further: on the % scale 0 is the no-effect control and ±100 the full control effect; nearly all actives have a fitted effect of over 60% in size
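Potencies derive from concentration-effect curves fitted to normalized luminescence (CellTiter-Glo) of KB-V1 cells treated for 72 h at 37 degrees C in phenol-red-free DMEM containing 10% FBS.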
Gal4-VP16 FLuc: inhibits Gal4-VP16 luciferase reporter, ROR gamma counter-screen; Drosophila S2 Gal4-VP16 UAS-luciferase, luminescence, 20 h; Potency, µM (titrated, usually from 53.6 µM), without a hit: at the top dose activity, negative = inhibition, most hits filed as inhibitors; hit rate 3.5% among 310,000;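 further: Gal4-VP16 expression switched on by copper sulfate through the metallothionein promoter; on the % scale 0 is the no-effect control and ±100 the full control effect; nearly all actives have a fitted effect of over 50% in size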
KB-3-1 tox: KB-3-1 parental cell cytotoxicity; KB-3-1 viability, CellTiter-Glo ATP luminescence, 72 h; hit rate 1.4% among 400,000; Potency, µM (doses to about 46.1 µM), usual class: cytotoxic; further: on the % scale 0 is the no-effect control and ±100 the full control effect; nearly all actives have a fitted effect of over 60% in size
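KB-3-1 parental drug-naive adenocarcinoma cells in DMEM/10% FBS, incubated 72 h at 37 C with pin-transferred compounds across a concentration series. Viability by CellTiter-Glo luminescence; concentration-response curves fitted after normalization.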
MCF10A rereplic: induces DNA re-replication in MCF 10a normal breast cells; MCF 10A DNA re-replication, Hoechst nuclear intensity, 48 h; Potency, µM (doses to about 46.1 µM), without a hit: top-dose activity, positive = re-replication, hits mostly activators; hit rate 2.9% among 350,000; AID 624296; further: % of control where 0% means no effect; nearly all actives have a fitted effect of over 50% in size
* marks the source's active call; other numbers are inactive results; i = inactive; ? = inconclusive; . = no result shown; ! = not confirmed by another sample; [ ] = another dose, or the depositor's remark. The call rests on the fitted dose curve; in most records, active means well fitted curve in the direction sought with a large enough effect; inconclusive means small, poorly fitted or top-dose-only effect, or another doubt; inactive means no such curve, though single readings can be large; an effect the other way counts as inactive or inconclusive. Potency means the concentration at half of the fitted maximal effect.

SMILES | SW480 rerep | RORgamma inh | KB-V1 cytotox | Gal4-VP16 FLuc | KB-3-1 tox | MCF10A rereplic
COC(=O)/C=c1\sc2ncnn2c1=O | -11%[9.22 µM] | ? | i | 11%[0.365 µM] | i | 11µM*
Cn1c(=O)c2c(nc(C3CC4C5CCC(C5)C4C3)n2C)n(C)c1=O (centres undefined) | -2% | . | 15µM* | . | i | 13%
C/C(=N/NC(=O)Cc1cccc2ccccc12)c1cccs1 | 1% | 17% | ? | -12% | i | 3%
COC(=O)C1=C[C@@H](C(=O)OC)C2C3=C(C(=O)[C@@]2(C)NC(=O)c2ccccc2)[C@H](C)n2c(=O)n(C)c(=O)n2[C@@H]3C1 (some centres undefined) | . | -9% | . | 8% | . | .
CCOC(=O)Cc1csc(NC(=O)c2csc(C)c2)n1 | -2% | 26% | 16µM* | 10%[0.365 µM] | i | 4%
O=c1c2ccccc2nc(/C=C/c2ccc(O)cc2)n1CCc1ccccc1 | ? | 8% | 15µM* | ? | i | 23µM*
COc1ccc(C)cc1S(=O)(=O)N(C)CC(=O)N1CCC(C(N)=O)CC1 | -10% | 3% | i | 1% | i | -1%
C=CCOc1ccc(/C=C2\SC(=S)N(N3CCOCC3)C2=O)cc1 | 5.8µM* | -2% | i | 1% | i | -3%
O=C1C=C(Nc2cccnc2)c2ccccc2C1=O | 6.5µM* | . | ? | . | 8.2µM* | 9.2µM*
CN(C)c1ccc(/C=C/c2ccnc3ccccc23)cc1O | . | . | i | . | i | .
CN(Cc1ccccc1)C(=O)c1ccc2sc([C@H]3C[C@H](O)[C@@H](CO)O3)nc2c1 | . | . | i | . | i | .
Cc1ccc(Cn2ccc(NC(=O)c3noc4c3CCCC4)n2)cc1 | 3% | 20% | i | 2% | i | -9%
COc1ccc(C(=O)Nc2cccc(/C=C/c3nc4ccccc4c(=O)[nH]3)c2)cc1 | ? | -62% | i | -29% | ? | 6.5µM*
CCC(=O)N(CC)C1=C(O)c2ccccc2C(=O)C1=O | ? | ? | i | ? | i | ?
COc1ccc(C(=O)CC(=O)C(=O)Nc2cccc(F)c2)cc1 | 2% | 7.1µM* | i | 7.1µM* | i | 0%
OC(COCC(F)(F)C(F)(F)C(F)(F)C(F)F)Cn1c2ccc(Cl)cc2c2cc(Cl)ccc21 (centres undefined) | ? | ? | 18µM* | ? | ? | 18%
CCOC(=O)C(C)NC(=O)CCc1nnc2ccc(N3CCC(C)CC3)nn12 (centres undefined) | -11% | -19% | i | 2% | i | 26µM*
COc1ccc(NC(=O)C(=O)c2cc(C)n(-c3ccc(C)cc3)c2C)cc1Cl | . | . | i | . | ? | .
O=c1[nH]cnc2scc(-c3cccs3)c12 | -5% | 7% | i | -3% | i | 0%
O=C(CCCl)Nc1cc(SCCO)cc([N+](=O)[O-])c1 | -5% | 21% | i | 2% | i | -5%
CC1=C(C(=O)N(C)C)C(c2cccs2)NC(=O)N1 (centres undefined) | -5% | 19% | i | -1% | i | 14%
CC(=O)N/N=C(\C)c1ccc2c(c1)OCCO2 | -7% | -9% | 23µM* | 11% | ? | -4%
COc1cc(C(CCN2CCCC2)c2c(OC)cc(OC)c3c2OC(=O)CC3c2ccc(N(C)C)cc2)cc(OC)c1OC (centres undefined) | . | 12% | . | 0% | . | .
CCCOc1cccc(C(=O)Nc2ccc(CN3CCOCC3)cc2)c1 | 28% | 44% | i | 14% | i | 21µM*
CCn1c(NC(C)=O)nc2ccccc21 | -5% | ? | i | ? | i | -5%
COC(=O)c1ccc(C(=O)NC(=S)Nc2nc3c(s2)CCCC3)cc1 | 11% | 2.2µM* | ? | 7.1µM* | i | ?
COc1ccc(-c2cc([C@H]3[C@H]4C=CC[C@@H](C)[C@@H]4C(=O)N3Cc3ccccc3)ccc2F)cc1OC | 10% | 34% | ? | ? | 16µM* | ?
